In PubChem BioAssay (Tox21):
Results filed as inconclusive are left out. Activity calls are given as the source filed them. Unless noted, calls come from the whole dose curve.

Legend:
[1] = Nuclear factor erythroid 2-related factor 2/antioxidant responsive element (Nrf2/ARE) small molecule agonists: qHTS cell viability counter screen in human keratinocytes (AID 1919968; active = well fitted curve in the direction sought with a large enough effect in the repeat runs; an effect the other way counts as inactive or inconclusive; note: nearly all actives have a fitted effect of over 55% in size)
How it was run: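 Parallel cytotoxicity read: KeratinoSens HaCaT cells, compound treatment 23 h, viability by CellTiter-Fluor fluorescence 1 h post-reagent.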

[2] = Nuclear factor erythroid 2-related factor 2/antioxidant responsive element (Nrf2/ARE) small molecule agonists: luciferase reporter gene qHTS assay in human keratinocytes (AID 1919969); note: nearly all actives have a fitted effect of over 35% in size; note: potency is the fitted concentration of half-maximal effect
[3] = target: Gonadotropin-releasing hormone receptor (Homo sapiens) (UniProt P30968); test: Human gonadotropin-releasing hormone receptor (GnRHR) small molecule agonists, calcium flux assay in GnRHR-HEK293 cells (AID 1920063); note: nearly all actives have a fitted effect of over 35% in size
How it was run: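 Calcium flux, agonist mode, human GnRHR stably integrated in HEK293; dye 1 h at 37 C before compound; Ex/Em=480/540 kinetic read, 3 min; 15 concentrations, triplicate.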

[4] = target: KiSS-1 receptor (Homo sapiens) (UniProt Q969F8); test: Human kisspeptin (KISS1R) small molecule agonists, calcium flux assay in KISS1R-HEK293 cells (AID 1920064; active = well fitted curve in the direction sought with a large enough effect in the repeat runs; an effect the other way counts as inactive or inconclusive)
How it was run: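 Triplicate 15-concentration series were applied to dye-loaded human KISS1R HEK293 cells, and agonist-evoked calcium fluorescence was captured for 3 min.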

[5] = G protein-coupled receptor (GPCR) small molecule agonists, calcium flux assay: HEK293 wild type cell line counter screen (AID 1920065)
How it was run: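 Non-specific calcium responders were flagged by adding DMSO-dissolved compounds to dye-loaded cells and reading 480/540 nm fluorescence each second for 3 min; ATP served as positive control.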

[6] = p53 small molecule agonists, cell-based qHTS assay with human liver microsomes: qHTS cell viability counter screen (AID 1963579); note: nearly all actives have a fitted effect of over 45% in size
How it was run: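 After the 460/530 nm beta-lactamase read, CellTiter-Glo was added to the same wells and luminescence measured after 30 min at room temperature, giving viability of p53RE-bla cells treated 16 h with compounds plus microsomes and NADPH.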

[7] = p53 small molecule agonists, cell-based qHTS assay with rat liver microsomes: qHTS cell viability counter screen (AID 1963580); note: nearly all actives have a fitted effect of over 45% in size
How it was run: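 Rat liver microsome (0.5 mg/mL final) and NADPH (0.5 mg/mL final) co-incubation with compounds for 16 h at 37 C on HCT-116 p53RE-bla cells; cytotoxicity taken from intracellular ATP luminescence.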

[8] = p53 small molecule agonists, cell-based qHTS assay: qHTS cell viability counter screen (AID 1963581); note: nearly all actives have a fitted effect of over 45% in size
How it was run: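 Multiplexed with the reporter read, a CellTiter-Glo step (30 min, room temperature) gauges ATP-based viability of HCT-116 p53RE-bla cells after 16 h compound incubation at 37 C.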

[9] = target: 5-hydroxytryptamine receptor 2A (Homo sapiens) (UniProt P28223); test: 5-hydroxytryptamine receptor 2A (HTR2A) small molecule antagonists, cell-based qHTS assay (AID 1963586); note: nearly all actives have a fitted effect of over 45% in size
How it was run: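 CHO cells stably expressing human HTR2A were plated for 18 h at 37 C, then loaded with calcium dye for 1 h. Compounds were preincubated 5 min at room temperature before DOI (4 nM solution) was added. Kinetic fluorescence was read for 3 min.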

[10] = target: 5-hydroxytryptamine receptor 2A (Homo sapiens) (UniProt P28223); test: 5-hydroxytryptamine receptor 2A (HTR2A) small molecule agonists, cell-based qHTS assay (AID 1963587); note: nearly all actives have a fitted effect of over 30% in size
How it was run: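 Kinetic calcium-flux fluorescence (2 min, 1 sec intervals) after compound addition in agonist mode. HTR2A-CHO cells were cultured 18 h, then dye-loaded 1 h at 37 C.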

[11] = target: Muscarinic acetylcholine receptor M1 (Homo sapiens) (UniProt P11229); test: Cholinergic receptor muscarinic 1 (CHRM1) small molecule antagonists, cell-based qHTS assay (AID 1963588); note: nearly all actives have a fitted effect of over 40% in size
How it was run: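 Compounds were tested at 15 concentrations in three independent runs. Dye-loaded CHRM1-CHO cells were exposed 5 min at room temperature before stimulation by acetylcholine added at 50nM. Intracellular calcium was read kinetically on FDSS for 3 min.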

[12] = target: Muscarinic acetylcholine receptor M1 (Homo sapiens) (UniProt P11229); test: Cholinergic receptor muscarinic 1 (CHRM1) small molecule agonists, cell-based qHTS assay (AID 1963589); note: nearly all actives have a fitted effect of over 35% in size
How it was run: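 qHTS, 15-point titration, 3 independent runs: compounds pin-transferred onto dye-loaded CHRM1-CHO cells (human M1), calcium fluorescence followed every second to detect agonism.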

[13] = cAMP Responsive Elements (CRE) small molecule agonists, cell-based qHTS assay (AID 1963590)
How it was run: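 Quantitative HTS for CRE agonists: HEK 293T CRE-bla cells, overnight plating, 3 h compound incubation at 37 C/5% CO2, then 2 h room-temperature LiveBLAzer B/G FRET substrate loading.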

[14] = cAMP Responsive Elements (CRE) small molecule antagonists, cell-based qHTS assay (AID 1963591; active = well fitted inhibition curve with a large enough effect in the signal ratio in the repeat runs, not every such curve was filed as active; the % refers to the signal ratio)
How it was run: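 Fluorescence intensity from cleaved LiveBLAzer B/G substrate (2 h, room temperature) quantified CRE-bla activity in HEK 293T cells exposed 3 h to compound with 0.25 uM final NKH477.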

[15] = target: Beta-2 adrenergic receptor (Homo sapiens) (UniProt P07550); test: Adrenergic beta2 receptor (ADRB2) small molecule antagonists, cell-based qHTS assay (AID 1963592); note: series mostly up to about 92 µM; nearly all actives have a fitted effect of over 50% in size
How it was run: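 Assay format: CHO-ADRB2 cells, 18-20hr seeding at 37C/5% CO2, then compound plus 1nM isoproterenol agonist mix for 0.5hr RT. Homogeneous time-resolved fluorescence cAMP detection after 1hr, expressed as 665/615 nm ratio.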

[16] = target: Beta-2 adrenergic receptor (Homo sapiens) (UniProt P07550); test: Adrenergic beta2 receptor (ADRB2) small molecule agonists, cell-based qHTS assay (AID 1963593);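 note: CHO cells stably overexpressing human ADRB2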
How it was run: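 CHO cells stably over-expressing ADRB2 were plated overnight at 37C, then dosed with compounds plus a stimulation mix containing 100uM IBMX and 25uM Ro-20-1724 for 0.5hr at room temperature. cAMP was measured by HTRF competition, 1hr.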

[17] = target: D(2) dopamine receptor (Homo sapiens) (UniProt P14416); test: Dopamine D2 receptor (DRD2) small molecule antagonists, cell-based qHTS assay (AID 1963595; active = well fitted inhibition curve with a large enough effect in the signal ratio in the repeat runs, with a control signal flat; the % refers to the signal ratio)
How it was run: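 Readout: HTRF cAMP, cAMP-d2 competing with cellular cAMP for anti-cAMP cryptate, read after 1 h. Cells: DRD2-HEK293. Conditions: 0.1 mM Ro20-1724, 12 nM quinpirole, 200 nM NKH477, 30 min RT.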

[18] = target: D(2) dopamine receptor (Homo sapiens) (UniProt P14416); test: Dopamine D2 receptor (DRD2) small molecule agonists, cell-based qHTS assay (AID 1963594); note: nearly all actives have a fitted effect of over 35% in size
How it was run: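 cAMP accumulation in DRD2-HEK293 cells measured by HTRF after 1 h detection; compounds added 10 min before NKH477 (200nM […]) forskolin-analogue stimulation, 30 min at room temperature, with Ro20-1724 present at 0.1 mM final.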
% is set by controls: 0 for no effect and ±100 for the full control effect.

Sequence of Gonadotropin-releasing hormone receptor (Homo sapiens) (P30968 whole entry, looked up): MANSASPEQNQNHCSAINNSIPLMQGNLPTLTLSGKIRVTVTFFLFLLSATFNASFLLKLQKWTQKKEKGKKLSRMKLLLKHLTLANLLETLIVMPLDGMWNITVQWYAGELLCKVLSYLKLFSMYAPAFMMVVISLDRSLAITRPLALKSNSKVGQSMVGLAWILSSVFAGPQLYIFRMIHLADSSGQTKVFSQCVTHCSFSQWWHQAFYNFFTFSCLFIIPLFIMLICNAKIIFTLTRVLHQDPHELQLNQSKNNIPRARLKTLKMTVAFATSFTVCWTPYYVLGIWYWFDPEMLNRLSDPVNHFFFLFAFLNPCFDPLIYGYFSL
Sequence of Muscarinic acetylcholine receptor M1 (Homo sapiens) (P11229 whole entry, looked up): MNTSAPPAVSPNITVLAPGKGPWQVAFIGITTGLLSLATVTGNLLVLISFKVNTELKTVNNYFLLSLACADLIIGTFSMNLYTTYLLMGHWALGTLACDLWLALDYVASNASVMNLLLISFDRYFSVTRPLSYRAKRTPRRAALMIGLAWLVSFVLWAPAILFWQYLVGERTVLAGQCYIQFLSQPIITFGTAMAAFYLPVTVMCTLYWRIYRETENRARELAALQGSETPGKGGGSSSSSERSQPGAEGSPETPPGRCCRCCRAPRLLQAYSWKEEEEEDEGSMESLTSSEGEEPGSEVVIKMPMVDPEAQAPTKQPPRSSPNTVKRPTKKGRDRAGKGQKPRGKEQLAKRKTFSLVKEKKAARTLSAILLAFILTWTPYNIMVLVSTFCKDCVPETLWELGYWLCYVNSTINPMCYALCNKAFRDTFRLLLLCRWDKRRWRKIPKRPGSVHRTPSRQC
Sequence of D(2) dopamine receptor (Homo sapiens) (P14416 whole entry, looked up): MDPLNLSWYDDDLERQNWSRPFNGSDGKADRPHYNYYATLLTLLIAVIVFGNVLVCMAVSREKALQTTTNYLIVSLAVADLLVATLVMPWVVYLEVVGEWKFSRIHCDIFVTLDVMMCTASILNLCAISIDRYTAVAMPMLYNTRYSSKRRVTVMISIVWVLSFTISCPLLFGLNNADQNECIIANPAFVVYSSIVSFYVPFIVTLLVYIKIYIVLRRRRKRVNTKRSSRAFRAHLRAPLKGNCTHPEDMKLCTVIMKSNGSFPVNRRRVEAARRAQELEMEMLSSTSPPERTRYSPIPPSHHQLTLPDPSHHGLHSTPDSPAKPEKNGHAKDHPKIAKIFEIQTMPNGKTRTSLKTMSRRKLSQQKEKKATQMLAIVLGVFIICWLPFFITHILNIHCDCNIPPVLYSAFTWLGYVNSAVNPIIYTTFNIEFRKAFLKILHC
Sequence of 5-hydroxytryptamine receptor 2A (Homo sapiens) (P28223 whole entry, looked up): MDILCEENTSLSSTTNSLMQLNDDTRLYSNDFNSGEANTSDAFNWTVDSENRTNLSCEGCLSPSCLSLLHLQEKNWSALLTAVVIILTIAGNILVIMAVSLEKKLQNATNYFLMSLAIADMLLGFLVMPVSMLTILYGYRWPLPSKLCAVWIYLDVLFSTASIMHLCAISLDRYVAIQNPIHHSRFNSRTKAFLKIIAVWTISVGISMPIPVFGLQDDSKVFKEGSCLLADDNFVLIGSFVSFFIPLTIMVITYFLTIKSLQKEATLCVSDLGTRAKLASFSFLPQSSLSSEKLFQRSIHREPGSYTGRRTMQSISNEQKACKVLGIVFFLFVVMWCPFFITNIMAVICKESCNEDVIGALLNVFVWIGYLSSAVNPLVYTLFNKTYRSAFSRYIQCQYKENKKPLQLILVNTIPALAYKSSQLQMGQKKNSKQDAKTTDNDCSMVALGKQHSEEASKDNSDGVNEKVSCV
Sequence of Beta-2 adrenergic receptor (Homo sapiens) (P07550 whole entry, looked up): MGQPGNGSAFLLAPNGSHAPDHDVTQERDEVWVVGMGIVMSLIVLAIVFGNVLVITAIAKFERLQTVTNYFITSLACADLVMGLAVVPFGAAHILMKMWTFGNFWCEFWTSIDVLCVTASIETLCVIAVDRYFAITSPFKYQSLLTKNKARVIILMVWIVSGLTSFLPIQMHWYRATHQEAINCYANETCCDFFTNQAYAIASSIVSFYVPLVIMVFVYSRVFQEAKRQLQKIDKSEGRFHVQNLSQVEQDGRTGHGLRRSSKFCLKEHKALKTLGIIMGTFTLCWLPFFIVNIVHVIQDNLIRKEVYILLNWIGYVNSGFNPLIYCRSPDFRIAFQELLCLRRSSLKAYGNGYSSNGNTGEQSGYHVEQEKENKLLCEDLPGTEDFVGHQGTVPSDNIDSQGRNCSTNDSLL
Sequence of KiSS-1 receptor (Homo sapiens) (Q969F8 whole entry, looked up): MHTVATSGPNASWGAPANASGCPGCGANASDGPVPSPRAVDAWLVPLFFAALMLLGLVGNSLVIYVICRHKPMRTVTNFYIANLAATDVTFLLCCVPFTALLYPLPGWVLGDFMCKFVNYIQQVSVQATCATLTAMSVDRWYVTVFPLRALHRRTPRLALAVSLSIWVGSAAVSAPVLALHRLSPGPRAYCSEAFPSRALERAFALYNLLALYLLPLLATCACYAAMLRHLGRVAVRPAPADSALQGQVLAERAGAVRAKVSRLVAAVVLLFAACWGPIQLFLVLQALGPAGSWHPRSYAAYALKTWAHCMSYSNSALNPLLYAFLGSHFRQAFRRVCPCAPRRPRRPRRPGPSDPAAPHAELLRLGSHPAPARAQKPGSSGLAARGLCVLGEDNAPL

CC(C)CCOCc1ccccc1
inactive: Potency [1] | Potency [2] | Potency [3] | Potency [4] | Potency [5] | Potency [6] | Potency [7] | Potency [8] | Potency [9] | Potency [10] | Potency [11] | Potency [12] | Potency [13] | Potency [14] | Potency [15] | Potency [16] | Potency [17]

CC1=NN(c2cccc(S(=O)(=O)O)c2)C(=O)C1
inactive: Potency [1] | Potency [2] | Potency [3] | Potency [4] | Potency [5] | Potency [6] | Potency [7] | Potency [8] | Potency [9] | Potency [10] | Potency [11] | Potency [12] | Potency [13] | Potency [14] | Potency [15] | Potency [16] | Potency [18] | Potency [17]

CCCCCCC(=O)c1ccccc1
inactive: Potency [1] | Potency [2] | Potency [3] | Potency [4] | Potency [5] | Potency [6] | Potency [7] | Potency [8] | Potency [9] | Potency [10] | Potency [11] | Potency [12] | Potency [13] | Potency [14] | Potency [15] | Potency [16] | Potency [18] | Potency [17]

CC(C)c1ccc2cc(C(C)C)ccc2c1
inactive: Potency [1] | Potency [3] | Potency [4] | Potency [5] | Potency [6] | Potency [7] | Potency [8] | Potency [9] | Potency [10] | Potency [11] | Potency [12] | Potency [13] | Potency [14] | Potency [15] | Potency [16] | Potency [18] | Potency [17]
active: Potency [2] 48.6 µM

c1ccc(-c2ccc(-c3ccccc3)cc2)cc1
inactive: activity change, negative = cytotoxicity [1] 1.35% [at 19 µM] | activity, positive = activation [2] 16.6% [at 19 µM] | activity change [3] 1.83% [at 11.8 µM, hits give high values] | activation [4] 1.85% [at 15.8 µM] | activation [5] 0.1% [at 11.8 µM] | activity change, negative = cytotoxicity [6] 5.03% [at 13.5 µM] | activity change, negative = cytotoxicity [7] -3.67% [at 13.5 µM] | activity change, negative = cytotoxicity [8] -12.2% [at 13.5 µM] | activity, negative = inhibition [9] -2.25% [at 12.7 µM] | activation [10] 13.6% [at 15.9 µM] | activity, negative = inhibition [11] 9.45% [at 12.6 µM] | activation [12] 0.405% [at 15.8 µM] | activation [13] -0.166% [at 19 µM] | activity change, negative = inhibition [14] -3.34% [at 18.9 µM] | activity change, negative = inhibition [15] 0.791% [at 19 µM] | activation [16] 7.35% [at 19 µM] | activation [18] 2.85% [at 19 µM] | activity change, negative = inhibition [17] 0.516% [at 18.9 µM]

CC(=O)Nc1ccc(OC(=O)c2ccccc2OC(C)=O)cc1
inactive: Potency [1] | Potency [2] | Potency [3] | Potency [4] | Potency [5] | Potency [6] | Potency [7] | Potency [8] | Potency [9] | Potency [10] | Potency [11] | Potency [12] | Potency [13] | Potency [14] | Potency [15] | Potency [16] | Potency [18] | Potency [17]

CCc1ccccc1
inactive: Potency [1] | Potency [2] | Potency [3] | Potency [4] | Potency [5] | Potency [6] | Potency [7] | Potency [8] | Potency [9] | Potency [10] | Potency [11] | Potency [12] | Potency [13] | Potency [14] | Potency [15] | Potency [16] | Potency [18] | Potency [17]

COCCCOCCCOC
inactive: Potency [1] | Potency [2] | Potency [3] | Potency [4] | Potency [5] | Potency [6] | Potency [7] | Potency [8] | Potency [9] | Potency [10] | Potency [11] | Potency [12] | Potency [13] | Potency [14] | Potency [15] | Potency [16] | Potency [17]

O=[N+]([O-])c1nccn1CO[C@@H](CO)[C@H](O)CO
inactive: Potency [1] | Potency [2] | Potency [3] | Potency [4] | Potency [5] | Potency [6] | Potency [7] | Potency [8] | Potency [9] | Potency [10] | Potency [11] | Potency [12] | Potency [13] | Potency [14] | Potency [15] | Potency [16] | Potency [18] | Potency [17]

NC(=O)c1ccccc1
inactive: Potency [1] | Potency [2] | Potency [3] | Potency [4] | Potency [5] | Potency [6] | Potency [7] | Potency [8] | Potency [9] | Potency [10] | Potency [11] | Potency [12] | Potency [13] | Potency [14] | Potency [15] | Potency [16] | Potency [18] | Potency [17]

COC(Cc1ccccc1)OC
inactive: Potency [1] | Potency [2] | Potency [3] | Potency [4] | Potency [5] | Potency [6] | Potency [7] | Potency [8] | Potency [9] | Potency [10] | Potency [11] | Potency [12] | Potency [13] | Potency [14] | Potency [15] | Potency [16] | Potency [18] | Potency [17]

CCCCC(CC)COC(=O)COc1cc(Cl)c(Cl)cc1Cl (stereo unspecified)
inactive: Potency [1] | Potency [2] | Potency [3] | Potency [4] | Potency [5] | Potency [6] | Potency [7] | Potency [8] | Potency [9] | Potency [10] | Potency [11] | Potency [12] | Potency [13] | Potency [14] | Potency [15] | Potency [16] | Potency [18] | Potency [17]

CC(C)(C)CCCCCCOC(=O)c1ccccc1C(=O)OCCCCCCC(C)(C)C
inactive: Potency [1] | Potency [2] | Potency [3] | Potency [4] | Potency [5] | Potency [6] | Potency [7] | Potency [8] | Potency [9] | Potency [10] | Potency [11] | Potency [12] | Potency [13] | Potency [14] | Potency [15] | Potency [16] | Potency [18] | Potency [17]

Nc1cc(N)cc(C(=O)O)c1
inactive: Potency [1] | Potency [2] | Potency [3] | Potency [4] | Potency [5] | Potency [6] | Potency [7] | Potency [8] | Potency [9] | Potency [10] | Potency [11] | Potency [12] | Potency [13] | Potency [14] | Potency [15] | Potency [18]

C=C(C)C(=O)OCc1ccccc1
inactive: Potency [1] | Potency [2] | Potency [3] | Potency [4] | Potency [5] | Potency [6] | Potency [7] | Potency [8] | Potency [9] | Potency [10] | Potency [11] | Potency [12] | Potency [13] | Potency [14] | Potency [15] | Potency [16] | Potency [18] | Potency [17]
